# Laboratory results published in PubChem BioAssay (NCATS).
# Results filed as inconclusive are left out. A number with no mark means an inactive call. The source made the active and inactive calls. The call rests on the fitted dose curve; in most records, active means well fitted curve in the direction sought with a large enough effect; inconclusive means small, poorly fitted or top-dose-only effect, or another doubt; inactive means no such curve, though single readings can be large or run the other way.
# Molecular target: Protein phosphatase 1D (Homo sapiens) (UniProt O15297)
# Assay: Rhodamine-PBP qHTS Assay for Modulators of WT P53-Induced Phosphatase 1 (WIP1) (AID 1347425)
# Conditions: recombinant WIP1, Rhodamine-PBP phosphate fluorescence, real-time; series mostly up to 57.5 µM; activity change, negative = inhibition: at the top concentration
# Text: Assay Provider (PI): Nathan Coussens Ph.D.
# National Center for Advancing Translational Sciences (NCATS), Rockville, MD
# National Institute of Health (NIH), Bethesda, Maryland
# WT P53-Induced Phosphatase 1 (WIP1) is a member of the magnesium-dependent serine/threonine protein phosphatase (PPM) family and is induced by P53 in response to DNA damage. In several human cancers, the WIP1 protein is overexpressed, which is generally associated with a worse prognosis. Although WIP1 is an attractive therapeutic target, no potent, selective, and bioactive small-molecule modulator with favorable pharmacokinetics has been reported. Phosphatase enzymes are among the most challenging targets for small molecules because of the difficulty of achieving both modulator selectivity and bioavailability. Another major obstacle has been the availability of robust and physiologically relevant phosphatase assays that are suitable for high-throughput screening.
# Here, we describe two orthogonal biochemical WIP1 activity assays that utilize phosphopeptides from native WIP1 substrates. We optimized a RapidFire MS assay to quantify the enzymatically dephosphorylated peptide reaction product in a 384-well format. Additionally, a redshifted Rhodamine-PBP fluorescence assay was optimized in a 1,536-well format to enable real-time WIP1 activity measurements through the detection of the orthogonal reaction product, Pi. We validated these two optimized assays by quantitative high-throughput screening against the National Center for Advancing Translational Sciences (NCATS) Pharmaceutical Collection and used secondary assays to confirm and evaluate inhibitors identified in the primary screen.
# SEQUENCE No. (e.g., 1, 2, 3, etc.); […] (e.g., Cells, Incubation, Reagent, etc.); VALUE; DESCRIPTION
# 1; Reagent; 3 uL; WIP1 (6.7 nM), Rh-PBP (13.3 uM), columns 1-48
# 3; Library Compounds; 23 nL; NCATS Pharmaceutical Collection, column 5-48
# 4; Control Compounds; DMSO in column 2, GSK2830371 (57.5 uM, final) in 3-fold serial dilutions in column 3, GSK2830371 (1.15 uM, final) in column 4
# 5; Time; 1 hr; incubation
# 6; Detection; fluorescence (f0); ViewLux, excitation filter = 525 nm, emission filter = 598 nm
# 7; Reagent; 1 uL; VEPP-pS-QETFS (40 uM), columns 2-48
# 8; Detection; fluorescence (f1); ViewLux, excitation filter = 525 nm, emission filter = 598 nm
# NOTES (numbers refer to sequence above)
# 1 & 2; Black medium binding Greiner 1536-well plates (# 789176-F); assay buffer: 50 mM Tris-HCl pH 7.5, 30 mM MgCl2, 1mM TCEP, 0.1 mM EGTA, 75 ug/mL BSA; dispensed with a BioRaptr liquid handler (Beckman Coulter).
# 3 & 4; Kalypsys pintool (equipped with 1536 pinhead, Wako USA) transfer. Tip wash sequence: DMSO, methanol, 3 sec vacuum dry.
# 5; Room temperature incubation.
# 7; VEPPL-pS-QETFS in assay buffer dispensed with a BioRaptr; final reaction conditions: 5 nM WIP1, 10 uM VEPPL-pS-QETFS, 10 uM Rh-PBP, 50 mM Tris-HCl pH 7.5, 30 mM MgCl2, 1 mM TCEP, 0.1 mM EGTA, 75 ug/mL BSA.
# 8; Measurement taken at 1 min intervals for 11 min. Delta readout = f1 - f0.
# Chain of Protein phosphatase 1D (Homo sapiens) (O15297 whole entry, looked up): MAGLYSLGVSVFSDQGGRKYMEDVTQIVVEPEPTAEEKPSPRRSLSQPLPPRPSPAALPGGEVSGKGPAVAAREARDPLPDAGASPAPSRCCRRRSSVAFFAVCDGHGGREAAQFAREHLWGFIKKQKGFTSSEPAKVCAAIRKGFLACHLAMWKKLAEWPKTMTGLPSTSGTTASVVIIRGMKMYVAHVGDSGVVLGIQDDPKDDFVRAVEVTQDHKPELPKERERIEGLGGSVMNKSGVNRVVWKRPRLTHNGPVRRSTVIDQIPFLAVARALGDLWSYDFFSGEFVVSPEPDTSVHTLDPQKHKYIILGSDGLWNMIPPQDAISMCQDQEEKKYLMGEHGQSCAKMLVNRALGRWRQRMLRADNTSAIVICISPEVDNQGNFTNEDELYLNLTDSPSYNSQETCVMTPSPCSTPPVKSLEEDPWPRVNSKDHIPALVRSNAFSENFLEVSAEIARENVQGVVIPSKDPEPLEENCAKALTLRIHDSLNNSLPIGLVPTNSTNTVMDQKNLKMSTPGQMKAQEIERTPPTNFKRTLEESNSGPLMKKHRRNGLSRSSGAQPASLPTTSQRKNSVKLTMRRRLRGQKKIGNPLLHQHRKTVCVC
SMILES,"activity change, negative = inhibition",outcome
O=c1n(CCCN2CCN(c3cccc(Cl)c3)CC2)nc2ccccn12,-12.2%,–
CC(C)(C)NCC(O)c1ccc(O)c(CO)c1 (stereo not given),20.8%,–
CN1CCN(CCCN2c3ccccc3Sc3ccc(C(F)(F)F)cc32)CC1,33.2%,–
CCC(C)n1ncn(-c2ccc(N3CCN(c4ccc(OC[C@H]5CO[C@](Cn6cncn6)(c6ccc(Cl)cc6Cl)O5)cc4)CC3)cc2)c1=O (stereo not given in full),1%,–
O=c1[nH]cnc2[nH]ncc12,9.22%,–
O=C1CCC(N2C(=O)c3ccccc3C2=O)C(=O)N1 (stereo not given),-1.18%,–
Cc1oncc1C(=O)Nc1ccc(C(F)(F)F)cc1,-16.3%,–
CNC[C@H](O)c1cccc(O)c1,7.8%,–
Cc1ccc(-n2nc(C(C)(C)C)cc2NC(=O)Nc2ccc(OCCN3CCOCC3)c3ccccc23)cc1,-17.1%,–
Nc1nc2ccc(OC(F)(F)F)cc2s1,-7.65%,–
Cc1[nH]c(=O)c(C#N)cc1-c1ccc2nccn2c1,17.2%,–
Cc1[nH]c(=O)c(C#N)cc1-c1ccncc1,–,inactive
OC(CN1CCC(Cc2ccc(F)cc2)CC1)c1ccc(Cl)cc1 (stereo not given),13.7%,–
CCOC(=O)C1=C[C@]2(CC)CCCN3CCc4c(n1c1ccccc41)[C@@H]32,11.5%,–
Nc1nc2c(ncn2COCCO)c(=O)[nH]1,13.9%,–
O=NN(CCCl)C(=O)NCCCl,-5.71%,–
NNCCc1ccccc1,8.51%,–
CC(C[N+](C)(C)C)OC(N)=O (stereo not given),20.6%,–
OC(CCN1CCCCC1)(c1ccccc1)C1CC2C=CC1C2 (stereo not given),7.18%,–
CCn1cc(C(=O)O)c(=O)c2cc(F)c(N3CCNC(C)C3)c(F)c21 (stereo not given),7.65%,–

SMILES,"activity change, negative = inhibition",outcome
C#Cc1cccc(Nc2ncnc3cc(OCCOC)c(OCCOC)cc23)c1,34.8%,–
NCCCC(N)(C(=O)O)C(F)F (stereo not given),13.4%,–
c1ccc([C@H]2CN3CCSC3=N2)cc1,4.27%,–
CNC(=O)c1ccccc1Sc1ccc2c(/C=C/c3ccccn3)n[nH]c2c1,88.5%,–
CCOC(=O)N1CCC(=C2c3ccc(Cl)cc3CCc3cccnc32)CC1,-7.07%,–
CC(c1cc2ccccc2s1)N(O)C(N)=O (stereo not given),-9.81%,–
Clc1cccc(Cl)c1NC1=NCCN1,9.87%,–
NC(=O)c1cnccn1,9.15%,–
Oc1ccc(C2CNCCc3c2cc(O)c(O)c3Cl)cc1 (stereo not given),14.6%,–
CCC(C)(C)C(=O)O[C@H]1C[C@@H](C)C=C2C=C[C@H](C)[C@H](CC[C@@H]3C[C@@H](O)CC(=O)O3)[C@H]21,-11.5%,–
CCCc1nn(C)c2c(=O)[nH]c(-c3cc(S(=O)(=O)N4CCN(C)CC4)ccc3OCC)nc12,46.5%,–
Cc1cn[nH]c1,-4.77%,–
Cc1cnc(NC(=O)C2=C(O)c3ccccc3S(=O)(=O)N2C)s1,-0.395%,–
Cn1cnc2c(F)c(Nc3ccc(Br)cc3Cl)c(C(=O)NOCCO)cc21,18.9%,–
Cc1ccccc1C(OCCN(C)C)c1ccccc1 (stereo not given),-5.49%,–
Nc1ccc(S(=O)(=O)Nc2ccnn2-c2ccccc2)cc1,6.26% [at 23.8 µM],–
Cn1cnc([N+](=O)[O-])c1Sc1ncnc2nc[nH]c12,–,inactive
CCCC(CCC)C(=O)O,-1.83%,–
CCCCNc1cc(C(=O)O)cc(S(N)(=O)=O)c1Oc1ccccc1,-1.54%,–
Cc1ccc(N(CC2=NCCN2)c2cccc(O)c2)cc1,6.21%,–
